# ChEMBL document CHEMBL1157539, “Thousands of chemical starting points for antimalarial lead identification” (Nature, 2010)
# Tested on: Plasmodium falciparum
# Test: GSK_TCMDC: Inhibition of Plasmodium falciparum Dd2 in whole red blood cells, using parasite LDH activity as an index of growth. Test compounds present at 2uM
# Format: functional
row,SMILES,Inhibition [%]
1,Cc1cc(C(=O)Nc2nc(-c3ccccn3)nc3ccsc23)no1,90
2,CCOC(=O)c1ccc(NC(=O)NCCCC2CCCN(CCCCCNC(=O)/C=C/c3ccc(Cl)c(Cl)c3)C2)cc1 (stereo not given),30
3,O=C(N[C@@H](CC1CCCCC1)C(=O)NCCN1CCCCC1)c1ccc(O)c(-c2ccc(Cl)c(Cl)c2)c1,99
4,CN(C)c1ccc(C=Cc2ccc3ccccc3n2)c(Cl)c1,95
5,COc1ccc(OC)c(-c2cccc(-c3cccc(NC(=O)c4ccc([N+](=O)[O-])o4)c3)n2)c1,97
6,COc1cc2nc(C)nc(Nc3ccc(Cc4ccccc4)cc3)c2cc1OC.Cl,99
7,COc1cccc(Nc2nc(C)cc(NCc3ccc(-n4ccnc4)cc3)n2)c1,99
8,NC(=O)c1cnc2ccc(-c3cncs3)cc2c1Nc1ccc(F)c(Cl)c1,99
9,CC(=O)Nc1ccc(Cl)c(Cl)c1,98
10,CS(=O)(=O)O.FC(F)(F)COc1c(CCNCCCCNCCc2ccc3ccccc3c2OCC(F)(F)F)ccc2ccccc12,97
11,Cc1ccc(CNC(=O)[C@H](Cc2ccccc2)Nc2cc(C)nc(NCc3ccccc3C)n2)cc1.O=C(O)C(F)(F)F,50
12,C[C@H](Cc1ccc(OCCCCCCOc2ccc(C[C@@H](C)NC(=O)[C@H](O)c3cccc(Cl)c3)cc2)cc1)NC[C@H](O)c1cccc(Cl)c1,99
13,CN(C)CCNCc1ccc(-c2ccc(-c3nc4cc(F)ccc4[nH]3)cc2)cc1.O=C(O)C(F)(F)F,99
14,COc1ccc(-n2cc(CNCCCn3ccnc3)c(-c3cccc(F)c3)n2)cc1,17
15,Cc1cccc2nc(-c3ccc(-c4ccc(C(=O)NCCc5cn(C)cn5)cc4)s3)[nH]c12,8
16,Cl.O=C(NCc1ccc(C(=O)N2CCC(N3CCCCC3)CC2)cc1)c1cc(-c2cccc(C(F)(F)F)c2)ccc1O,58
17,Cc1cc(C)n(Cc2ccc(C(=O)NCC3CCCCC3)cc2)n1,1
18,O=C(/C=C/c1ccc(Cl)c(Cl)c1)NC1CCN(Cc2ccc(O)cc2)CC1.O=C(O)C(F)(F)F,43
19,O=C(NCCc1ccccc1F)c1ccc(N2CCN(c3ccncc3)CC2)cn1.O=C(O)C(F)(F)F,18
20,Cc1cccc2nc(-c3ccc(-c4ccc(CN5CCCC(O)C5)cc4)cc3)[nH]c12.O=C(O)C(F)(F)F (stereo not given),54

row,SMILES,Inhibition [%]
1,CC(C)c1ccc(-c2noc(SCC(=O)N3CCCCC3C)n2)cc1 (stereo not given),92
2,COc1ccc(-c2ccc(NC(=O)c3cccc(F)c3)cc2)cc1CN1CCCN(C)CC1.O=C(O)C(F)(F)F,49
3,COCCNCc1cccc(-c2ccccc2CN(C(=O)c2ccc3c(c2)OCO3)c2ccc(OC)cc2)c1.O=C(O)C(F)(F)F,46
4,CCc1cn2c3c(cc(C(=O)N[C@@H](Cc4cccc(Cl)c4)[C@H](O)CNC4CCOCC4)cc13)N(C)S(=O)(=O)CC2.O=CO,98
5,Fc1ccc2[nH]c(-c3ccc(-c4cccc(CN5CCC(CCN6CCCCC6)CC5)c4)cc3)nc2c1.O=C(O)C(F)(F)F,100
6,Cl.O=c1cc(NCCCNCc2cc3c(Cl)cc(Cl)cc3[nH]2)[nH]c2ccccc12,0
7,Cl.O=C(NC1CCC(CCN2CCc3ccc(-c4cnccn4)cc3CC2)CC1)c1cccc(-n2cccn2)c1 (stereo not given),1
8,CCCCN(CCCC)CCNC(=O)c1ccc(-c2nc3cc(Cl)ccc3[nH]2)c(OCC)c1,80
9,CCC(=O)Nc1ccc(Nc2nc(C)cc(N3CCCC3)n2)cc1,2
10,N=C(NCCCCCCCCNC(=N)Nc1ccc(Cl)cc1)Nc1ccc(Cl)cc1,89
11,Cc1cc(Nc2ccc(Cl)c(Cl)c2)n2nc(C)nc2n1,97
12,CC1CN(Cc2cccc(F)c2)CCN1c1ccc(NC(=O)c2ccc(F)cc2)cc1.O=C(O)C(F)(F)F (stereo not given),92
13,CCOc1cc(C)ccc1C1CCN(CCCCNC(=O)c2nc(-c3ccc(C(F)(F)F)cc3)[nH]c2C)CC1.Cl,98
14,O=C(O)C(F)(F)F.Oc1ccc(CCNc2nc(NCc3cccc(OCc4cccc(F)c4)c3)nc(N3CCNCC3)n2)cc1,0
15,CCN(CC)CCNc1ccnc2[nH]c3ccc(I)cc3c12,95
16,Cc1cccc2nc(-c3ccc(-c4cccc(CN5CCN(CC6CCCN(C)C6)CC5)c4)s3)[nH]c12.O=C(O)C(F)(F)F (stereo not given),99
17,COCCNc1nc(N2CCC(CNC(=O)c3ccc(-c4ccc(C(=O)N(C)C)cc4C)cc3)CC2)nc2cc(OC)c(OC)cc12,97
18,Br.CCCN(CCCCCCN(CCC)CCc1ccc(O)c(O)c1)CCc1ccc(O)cc1,5
19,C#CCNC(=O)c1ccc(-c2ccnc(Nc3cccc(CCCN4CCOCC4)c3)n2)s1,45
20,CCCCNCc1ccc(-c2nc(CN(CCCN3CCN(C)CC3)C(=O)Nc3cccc(Cl)c3)cs2)cc1.O=C(O)C(F)(F)F,73
